From PubChem
GALK inhibitor: blocks human galactokinase activity. Purified GALK, Kinase-Glo residual ATP luminescence. Potency, µM (titrated, usually from 57.5 µM), for inactives: top-dose activity change, negative = inhibition, usual class: inhibitors. actives 0.007% (n = 270,000). AID 1868; further: potency means the concentration at half of the fitted maximal effect; on the % scale 0 is the no-effect control and ±100 the full control effect
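Luminescence from leftover ATP (Ultra-Glo luciferase/luciferin) served as read-out after a 1 h room-temperature reaction of 5 nM GALK with 35 uM ATP and 100 uM galactose.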
D1 PAM: human D1 dopamine receptor positive modulation; P21728; HEK293 TREx D1 cells, calcium flux, dopamine EC20 potentiation; potentiation, % at 10 µM; actives 0.036% (n = 360,000); AID 504651; in the data active means potentiation above about 30%; further: 0% is about no effect
Target sequence (P21728 whole entry, looked up): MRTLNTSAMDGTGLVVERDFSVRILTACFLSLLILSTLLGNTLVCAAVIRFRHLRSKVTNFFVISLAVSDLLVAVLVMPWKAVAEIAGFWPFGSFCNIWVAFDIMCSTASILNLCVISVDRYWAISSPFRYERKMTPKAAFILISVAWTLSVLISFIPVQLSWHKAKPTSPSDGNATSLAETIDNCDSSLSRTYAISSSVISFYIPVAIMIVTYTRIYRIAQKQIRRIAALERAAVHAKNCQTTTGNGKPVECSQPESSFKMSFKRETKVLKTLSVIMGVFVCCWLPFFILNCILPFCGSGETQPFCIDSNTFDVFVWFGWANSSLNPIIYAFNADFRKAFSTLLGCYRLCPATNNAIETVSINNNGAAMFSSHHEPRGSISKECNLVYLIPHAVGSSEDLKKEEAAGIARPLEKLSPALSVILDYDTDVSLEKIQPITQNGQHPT
D1 ag: activates the human D1 dopamine receptor | HEK293 T-REx D1 cells, calcium flux, agonist mode | P21728 | actives 1% (n = 360,000) | activation, % at 2 µM; in the data active means activation above about 30%; further: 0% is about no effect
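Inducible HEK293 T-REx D1 cells, force-coupled to calcium signalling, were plated at 4000 cells/well with tetracycline and held overnight at 30 C. After no-wash calcium dye loading, compound-evoked calcium rise over 180 s flagged agonists.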
D1 antag: antagonists of human D1 dopamine receptor; HEK293 TREx D1 cells, calcium flux, dopamine EC80; stronger effect = lower value; actives 3.2% (n = 360,000); activity change, negative = inhibition, % at 10 µM; in the data active means activity change below about -30%; further: on the % scale 0 is the no-effect control and ±100 the full control effect
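Inducible Hek293 Trex D1 cells (tetracycline, overnight, 30 C). Calcium dye 30–90 min RT. Antagonist mode: EC80 dopamine added after 180 s compound read.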
Eya2 inh: Eya2 (human) phosphatase inhibition. Potency, µM (highest dose often 76.9 µM), inactives show at the highest dose activity, negative = inhibition, most hits filed as inhibitors. actives 0.006% (n = 330,000). recombinant Eya2, OMFP fluorescence dephosphorylation (OMFP is methylfluorescein phosphate); further: potency means the concentration at half of the fitted maximal effect; on the % scale 0 is the no-effect control and ±100 the full control effect
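Eya2 (0.2 uM) preincubated 10 min at ambient with compound, then OMFP substrate added at 50 uM; 10 min reaction in 50 mM HEPES pH 7.5, 50 mM NaCl, 5 uM MgCl2, 0.05% BSA, 1 mM DTT. Fluorescence read at Ex 485/Em 525 nm.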
USP2a block: blocks human ubiquitin-specific protease USP2a; USP2 core, Ub-CHOP2 coupled fluorogenic reporter, 485/531; Potency, µM (titrated, usually from 38.3 µM), without a hit: at the highest dose activity change, negative = inhibition, usual class: inhibitors; actives 0.01% (n = 330,000);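 further: potency means the concentration at half of the fitted maximal effect; plate controls were DMSO wells for no effect and full inhibition by NEM control for full effect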
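Deubiquitinase activity read as fluorescence (485/531 nm) after Ub-CHOP2 cleavage activates the enterokinase reporter on its substrate; USP2 core 10nM, Ub-CHOP2 and substrate 25nM each, 30min compound preincubation then 60min RT; data normalized to NEM, curves fitted.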
Starred values were filed as active, the others as inactive; ? = inconclusive; · = no result given; ! = not active in a repeat. An excerpt weighted towards active compounds, which were near 3.9% of everything screened. Unless noted, the call rests on the fitted dose curve; in most records, active means well fitted inhibition curve with a large enough effect; inconclusive means small, poorly fitted or top-dose-only effect, or effect the other way; inactive means flat fitted curve, though single readings scatter.

SMILES	GALK inhibitor	D1 PAM	D1 ag	D1 antag	Eya2 inh	USP2a block
CCN(CC)C(=O)Cn1c(=O)cc(C)c2c(C)nn(C)c21	·	-3.3	1.3	18.0	·	·
CCn1c(=O)c2sccc2n2c(CCCC(=O)N3CCN(c4cc(C)ccc4C)CC3)nnc12	·	-4.9	1.4	-0.4	·	·
CCOc1ccc(OCC)c(NC(=O)C2CCN(S(=O)(=O)c3ccc4c(c3)CC(C)N4C(C)=O)CC2)c1 (configuration not stated)	-0.6%	6.3	1.0	-34.6*!	2.8%	-17.7%
Cn1c(C(=O)NCc2ccc(Cl)cc2)cc2c(=O)n(C)c3ccccc3c21	·	-1.6	-1.3	2.9	·	·
COc1nc(-c2ccccc2)ccc1-c1noc(-c2ccccc2F)n1	-1.6%	0.0	159.1*	-24.3	12.6%	-1.7%
Cc1cccc(NC(=O)CSc2nc3c([nH]c4ccccc43)c(=O)n2C)c1C	·	0.6	1.6	-51.2*	·	·
O=C(Cc1ccccc1)Nc1ccc(NC(=O)c2cccs2)cc1	9.0%	-3.8	1.4	-30.3*	-10.1%	2.0%
O=S1(=O)c2ccccc2Nc2ccccc21	2.2%	-1.6	1.5	-1.3	14.9%	0.8%
CC(=O)Nc1cccc(NC(=O)C(=O)NCCc2sc(-c3ccccc3)nc2C)c1	·	-5.7	9.1	-40.0*	·	·
CCOC(=O)c1c(C)oc2ccc(N(C(=O)c3ccncc3)S(=O)(=O)c3ccc(Br)cc3)cc12	·	-4.8	2.5	-56.7*	·	·
Cc1cc(/C=N/Nc2ccc([N+](=O)[O-])cn2)c(C)n1-c1ccccc1	3.6%	-2.2	3.4	·	9.0%	1.4%
C(=N\N1CCN(Cc2ccccc2)CC1)/c1ccccc1	1.1%	-3.6	0.2	-3.7	6.1%	8.7%
Cc1cc(-c2onc(C)c2C(=O)Nc2ccc(C(F)(F)F)cc2)no1	2.7%	-6.3	2.5	6.7	-11.3%	0.1%
CC(=O)Nc1ccc(NC(=O)c2ccc(S(=O)(=O)N(C)c3ccccc3)cc2)cc1	·	-10.6	4.7	-9.7	-6.7%	3.5%
CC(C)(C)OC(=O)N1CCC(c2c(C(=O)N3CCOCC3)cnn2-c2cccc(F)c2)CC1	·	-7.0	1.7	6.3	·	·
CC(=O)NN1C(=O)/C(=C\c2ccc(O)cc2)SC1=S	1.3%	-4.3	14.9	-8.0	10.3%	18.9%
CN(C)CCn1c(C(=O)Nc2ccccc2)cc2ccccc21	-0.8%	-14.1	3.3	-42.9*	-21.2%	2.0%
CCC(C)NC(=O)c1cc(CC(C)C)on1 (configuration not stated)	-0.2%	0.6	1.7	-30.4*	3.9%	2.8%
CC(=O)Cn1ncc(N2CCCCC2)c(Cl)c1=O	-0.5%	11.3	2.4	2.5	6.8%	1.7%
Nc1c(-c2ccc(Cl)cc2)cnn1C1CCS(=O)(=O)C1 (configuration not stated)	-0.6%	-9.6	11.4	-30.2*	-0.4%	1.8%
Cc1cccc(C)c1NC(=S)NCCc1ccc(O)c(O)c1	-1.3%	-14.8	4.6	-47.6*	-0.3%	-7.9%
Cc1ccc(S(=O)(=O)c2cn(C)c3cc(N4CCOCC4)c(F)cc3c2=O)c(C)c1	·	-0.8	-1.4	-0.2	·	·
Cc1cc(C)cc(-n2c(C)cc(/C=C3\C(=N)N4N=C(CC(C)C)SC4=NC3=O)c2C)c1	·	-13.7	0.2	-8.0	1.4%	-1.1%
COc1ccc(N2CCN(C(=O)Cc3coc4cc(C)ccc34)CC2)cc1	9.4%	-4.0	0.8	-2.8	-26.6%	3.3%
O=C(OCC(=O)N1CCCc2ccccc21)c1ccc(Cl)nc1	1.1%	-4.8	0.8	-3.1	6.4%	2.2%
SMILES	GALK inhibitor	D1 PAM	D1 ag	D1 antag	Eya2 inh	USP2a block
Cc1ccc(-n2nc(C)c3c(C(=O)Nc4ccc(Br)c(C)c4)cc(C)nc32)cc1	·	-6.5	5.0	-15.0	·	·
CNc1snc(C)c1C(=O)OCC(=O)N(C)c1ccccc1	·	6.1	4.3	17.8	-5.3%	0.8%
Cc1n[nH]c(=O)nc1NC1CCCCC1	-0.9%	1.8	0.5	-43.9*	4.5%	-1.1%
CC(C)C(=O)Nc1cccc(NC(=O)c2cccc(Br)c2)c1	-2.9%	-11.4	4.8	-32.0*	-0.3%	4.7%
COc1ccc(NC(=O)c2cccc(N3C(=O)C4CC=C(C)CC4C3=O)c2)c(OC)c1 (configuration not stated)	-1.4%	-8.6	0.7	-51.1*	7.1%	-1.0%
O=C1c2cccc3c(O)ccc(c23)C(=O)N1Cc1ccccc1	-5.9%	18.2	365.6*	48.2	?	?
COc1ccc(-c2cn(Cc3ccc4ccccc4c3)nn2)cc1	·	-3.3	6.8	-31.9*	-3.1%	3.2%
Cc1ccc(-n2c(/C=C/c3c(C)n(C)c4ccccc34)nc3ccccc3c2=O)cc1	·	-1.9	1.0	3.5	·	·
COc1ccccc1N1CCN(S(=O)(=O)c2ccccc2F)CC1	-2.9%	8.8	15.9	-32.0*	-0.6%	-1.2%
COc1ccc(Cc2nc3c4cnn(-c5ccccc5Br)c4ncn3n2)cc1	·	-3.0	-0.3	-17.7	·	·
C#Cc1nc(Nc2cccc(Cl)c2)nc(NC2CCCC2)n1	·	0.3	2.0	-20.1	·	·
COC(=O)c1[nH]c2cc(OC)ccc2c1NC(=O)CCN1CCCCC1	0.2%	3.2	0.7	0.2	-35.8%	2.4%
CC(C)C(=O)N1CCc2cc(-c3csc(N)n3)ccc21	-0.3%	-5.8	2.3	-42.8*	-5.1%	-1.0%
CCCc1nc2ccccc2n2c(-c3cccc(C)c3)c3c(=O)n(C)c(=O)n(C)c3c12	·	1.6	5.0	-2.3	·	·
CN(CC(=O)Nc1ccc(F)cc1)C(=O)c1cccc(S(=O)(=O)N2CCN(c3ccc(F)cc3)CC2)c1	·	-2.1	8.7	-39.0*	-10.0%	-2.3%
Cc1ccc(NS(=O)(=O)c2ccc(OCC(=O)NCC3CCCO3)cc2)cc1 (configuration not stated)	1.7%	-4.2	10.3	-37.6*	1.3%	2.0%
O=C(NC1CCN(C(=S)NCCc2ccccc2)CC1)C1CCCCC1	3.3%	-9.9	6.7	-34.0*	7.6%	0.8%
Cc1c(NC(=O)C(C)(C)Oc2ccc(Cl)cc2)cccc1-c1nc2ncccc2o1	·	-3.6	2.4	-1.7	·	·
Cc1ccc(N(C)S(=O)(=O)c2cc(-c3cnc(C4CC4)o3)ccc2C)cc1	6.7%	2.3	-0.4	-3.4	9.6%	-0.2%
CC(C)N(Cc1ccccc1)C(=O)c1nc(-c2ccc(Cl)cc2)n2c1CCCCC2	·	2.5	-1.1	-2.6	·	·
Cc1cc(C)cc(NC(=O)Cn2cc(C(=O)c3cccs3)c3ccccc32)c1	·	1.4	2.1	-3.0	·	·
